JMJD2A Tudor: qHTS Assay for Inhibitors of JMJD2A-Tudor Domain; 390,000 tested, 4.4% active; Potency, µM (titrated, usually from 114 µM), for the others: at the top dose activity change, negative = inhibition, most hits filed as inhibitors; AlphaScreen JMJD2A-Tudor / H3K4me3 peptide binding; AID 504339, 2011; also: % is scaled to controls: 0 for no effect and ±100 for the full control effect; nearly all actives have a fitted effect of over 50% in size
BAZ2B inh: qHTS Assay for Inhibitors of BAZ2B; AlphaScreen BAZ2B-H3K14Ac peptide displacement; Potency, µM (highest dose often 114 µM), without a hit: at the highest dose activity change, negative = inhibition, most hits filed as inhibitors; 360,000 tested, 4.4% active; also: % is scaled to controls: 0 for no effect and ±100 for the full control effect; nearly all actives have a fitted effect of over 60% in size
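Multi-concentration screen (max 110 uM) measuring displacement of acetylated histone H3 peptide from BAZ2B by AlphaScreen, using 50 nM protein, 50 nM peptide and 10 ug/mL streptavidin donor plus Ni-chelate acceptor beads.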
VDR inh: Inhibitors of the vitamin D receptor (VDR): qHTS | Vitamin D3 receptor (Homo sapiens), P11473 | VDR-SRC2-3 peptide fluorescence polarization, 2 h | Potency, µM, inactives show max response, negative = inhibition, actives largely listed as inhibitors | 400,000 tested, 0.93% active | AID 504847, 2011; also: % is scaled to controls: 0 for no effect and ±100 for the full control effect
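Inhibition of the VDR/SRC2-3 peptide interaction is quantified by fluorescence polarization. Compounds (23 nl, pintool) incubate with the reagents for 2 hours at ambient room temperature.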
HP1b binding inh: HTS for Inhibitors of HP1-beta Chromodomain Interactions with Methylated Histone Tails. 390,000 tested, 0.56% active. Potency, µM (series often up to 114 µM), for inactives: at the top dose activity change, negative = inhibition, actives largely listed as inhibitors. AID 540317, 2011. AlphaScreen HP1-beta / biotin-H3K9me3 peptide binding; also: nearly all actives have a fitted effect of over 70% in size
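HP1-beta protein (50 nM final) preincubated 30 min at room temperature with biotinylated H3(1-18)K9me3 peptide (50 nM) in PBS pH 7.4, 0.01% Tween-20, then compound added for 30 min. AlphaScreen streptavidin donor/nickel chelate acceptor beads (10 ug/mL final), 30 min dark, luminescence read.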
G9a block: qHTS Assay for Inhibitors of Histone Lysine Methyltransferase G9a. Histone-lysine N-methyltransferase EHMT2 (Homo sapiens), Q96KQ7. G9a H3K9 monomethylation, AlphaScreen, 2 h. Potency, µM (titrated, usually from 102 µM), for the others: at the highest dose activity, negative = inhibition, hits mostly inhibitors. 350,000 tested, 8.8% active. AID 504332, 2011; also: % is scaled to controls: 0 for no effect and ±100 for the full control effect; nearly all actives have a fitted effect of over 75% in size
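Step 1: enzyme (final 20 nM) with compound, 15 min RT. Step 2: substrate peptide 500 nM and SAM 20 uM, 2 h RT. Step 3: anti-H3K9me1 antibody and AlphaScreen beads, 10 min, then plate read.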
PLK1 PBD inh: qHTS for Inhibitors of PLK1-PDB (polo-like kinase 1 - polo-box domain): Primary Screen; Serine/threonine-protein kinase PLK1 (Homo sapiens), P53350; Plk1 PBD binding of FITC phosphopeptide, fluorescence polarization; Potency, µM, without a hit: max response, negative = inhibition, hits mostly inhibitors; 360,000 tested, 2.8% active; also: series mostly up to about 57 µM; % is scaled to controls: 0 for no effect and ±100 for the full control effect; nearly all actives have a fitted effect of over 65% in size
Numbers without * were called inactive; ? = inconclusive; nt = not tested or not shown; [ ] = remark or other dose. A selection: hits, their analogues and other compounds. The true share with any hit is near 11%. Calls follow the shape of the dose curve; as a rule, active = well fitted curve in the direction sought with a large enough effect; inconclusive = small, poorly fitted or top-dose-only effect, or another doubt; inactive = no such curve, though single readings can be large; an effect the other way counts as inactive or inconclusive. Potency is read from the fitted curve at half-maximal effect.

SMILES	JMJD2A Tudor	BAZ2B inh	VDR inh	HP1b binding inh	G9a block	PLK1 PBD inh
O=S(=O)(CCN1CCN(c2ccccc2O)CC1)c1cc(Cl)ccc1Cl	-22%	1%	0%	22%	45µM*	-5%
Cc1c(C#N)c(NC(=O)CCl)n(Cc2ccc(F)cc2)c1C	-20%	-1%	-25%	22%	?	-17%
Cc1ccc(S(=O)(=O)NC(=O)Nc2ncc3c(n2)CC(c2ccco2)CC3=O)cc1 (stereo not drawn)	-6%	-28%	1%	50%	18µM*	-13%
NC(N)=NCC(O)CN(c1ccccc1)c1ccccc1 (stereo not drawn)	?	-29%	15%	8%	?	-9%
O=C(NCC1CCCO1)c1nn2c(C(F)(F)F)cc(-c3ccc(Br)o3)nc2c1Br (stereo not drawn)	-5%	2%	-6%	-3%	50µM*	-18%
COc1ccc(Cl)cc1NC(=S)NCCc1ccc(F)cc1	-4%	-27%	-1%	43%	2%	-13%
CC1=C(C#N)C(c2cccnc2)C2=C(CCCC2=O)N1 (stereo not drawn)	2%[11.4 µM]	0%	-4%	6%	-11%[59 µM]	?
Cc1ccc(-n2c(C)cc3c2CC(C)(C)CC3=O)cc1C	56µM*	?	-1%	-28%	?	-9%
CCOC(=O)c1c(N)nn(C(=O)C(C)(C)C)c1-c1ccccc1	-10%	4%	-5%	43%	?	0%
O=C1CSC(c2ccco2)N1 (stereo not drawn)	-4%	1%	12%	27%	79µM*	-8%
CCOC(=O)c1c(N)sn(-c2ccccc2C)c1=S	56µM*	?	35µM*	-71%	5.6µM*	5.3µM*
CCN1/C(=C\C(=S)Nc2ccccc2)Sc2ccccc21	25µM*	?	?	?	?	24µM*
COc1cc(/C=C2\C(=O)N(CCC#N)N=C2C)ccc1OCC(=O)Nc1ccccc1	-6%	2%	?	30%	22%[59 µM]	1.3µM*
O=C(NC1(C(F)(F)F)NC(=O)N(Cc2ccco2)C1=O)c1cccnc1 (stereo not drawn)	-9%	11%	105%	34%	40µM*	-7%
CN(C)c1ccc(CNC(=O)CN2CCSc3ccc(S(=O)(=O)N(C)C)cc32)cc1	45µM*	40µM*	0%	-16%[57 µM]	7.9µM*	nt
COC(=O)c1c(N)sc(C(=O)NCCc2ccccc2)c1C	-10%	-35%	-9%	14%	?	21µM*
COc1ccc(F)cc1S(=O)(=O)N1CCc2ccccc2C1	nt	nt	nt	nt	nt	-2%
CCOc1ccccc1NC(=O)c1c(NC(=O)COc2ccccc2)sc2c1CCCCC2	-6%	2%	-14%	48%	2%[59 µM]	nt
CCC1CCCCN1C(=O)c1ccc(OC2CCN(Cc3ccccn3)CC2)cc1 (stereo not drawn)	-21%	-24%	-11%	19%	18%	-2%
O=C(CSc1nnc(C2CCCCC2)n1Cc1ccccc1)NCc1ccco1	28µM*	-9%	?	?	?	27µM*
O=[N+]([O-])c1ccccc1/C=N/Nc1nnc(-c2ccccc2)c(-c2ccccc2)n1	-8%	-1%	-22%	26%	51%[59 µM]	6%
COc1ccccc1C(=O)NNc1ncc(C)s1	-19%	-31%	?	33%	40µM*	?
COc1ccc(-c2csc3ncnc(N4CCN(c5ccccc5[N+](=O)[O-])CC4)c23)cc1	?	?	2%	?	14µM*	-20%
CCOc1ccc2nc(N(CCN(C)C)C(=O)c3ccc4c(c3)CCCC4)sc2c1	35µM*	?	3%	-15%	40µM*	-15%
COc1ccc(NC(=O)C(C)n2nnc3sc(-c4ccccc4)cc3c2=O)cc1Cl (stereo not drawn)	79µM*	-27%	?	?	2.8µM*	nt
SMILES	JMJD2A Tudor	BAZ2B inh	VDR inh	HP1b binding inh	G9a block	PLK1 PBD inh
O=C(CN(CC(=O)N1CCOCC1)S(=O)(=O)c1ccc(Br)s1)N1CCOCC1	?	nt	-22%	-5%	nt	24µM*
COc1ccc(-n2nc(C(=O)N3CCCC(C)C3)c3c4ccccc4n(C)c3c2=O)cc1 (stereo not drawn)	-20%	nt	-4%	21%	-42%[59 µM]	nt
Cc1ccc(Nc2nc(=O)[nH]nc2C)cc1	-4%	3%	8%	1%	?	-8%
O=C1c2ccccc2-c2onc3c(NCCO)cc(NC4CCCCC4)c1c23	7.9µM*	3.5µM*	?	?	2.2µM*	nt
CN(CC(=O)Nc1ccc(F)cc1)S(=O)(=O)c1ccc2c(c1)c(=O)n(C)c(=O)n2C	-13%	-18%	7%	17%	4%	-14%
NC(=O)c1cc([N+](=O)[O-])ccc1NCCc1ccccc1	-20%	-33%	-9%	3%	10%	-4%
CCCN=C1N/C(=C\c2ccco2)C(=O)N1c1ccccc1	-19%	-8%	-1%	23%	?	-7%
Cc1cc(C)c2nc(-c3ccccn3)cc(C(=O)Nc3ccc(S(=O)(=O)Nc4cc(C)on4)cc3)c2c1	50µM*	50µM*	?	-8%	-9%[0.501 µM]	21µM*
COC(=O)C1=C(C)N=C2SC(C#N)=C(N)N2C1c1ccc(OCc2ccccc2)cc1 (stereo not drawn)	?	?	5%	-6%	?	-3%
CCOc1ccc(CCNC(=O)COC(=O)c2cc(=O)[nH]c3ccccc23)cc1OCC	-18%	9%	3%	10%	9%[0.501 µM]	-6%
C/C(=N\Nc1cccc(Cl)c1)c1ccc(-n2ccnc2)cc1	?	?	?	5%	7.9µM*	-12%
O=[N+]([O-])C(=C1Nc2ccccc2N1)/C(Cl)=C(/Cl)Br	18µM*	?	-27%	?	7.9µM*	30µM*
CCc1ccc(N2C(=O)N(CC(=O)C(C)(C)C)c3ccccc3S2(=O)=O)cc1	-15%	0%	4%	12%	0%[59 µM]	nt
C#CCNC(=O)c1csc([C@@H]2O[C@H](CO)[C@@H](O)[C@H]2O)n1	nt	nt	nt	nt	nt	0%
O=C(OCc1cnc(Cl)s1)c1cccc(Cl)c1Cl	186%	188%	8%	235%	194%	-8%
CCNc1ncnc2c1cnn2C1CCCCO1 (stereo not drawn)	-4%	nt	-15%	32%	nt	1%
CC(C)(C)C1CCc2c(sc3c2C(=O)NC(c2ccco2)N3)C1 (stereo not drawn)	?	-1%	-28%	13%	10µM*	?
CCc1ccc(S(=O)(=O)NCCc2cn3cccc(C)c3n2)s1	-21%	nt	17%	11%	?	-3%

Screens (PubChem)
